# Assay outcomes from PubChem BioAssay.
# In the library only some 4.2% were active in any assay of this set; here they are far more common.
# ssDAF12 agonist = activators of S. stercoralis DAF-12 nuclear receptor; activation, % at 6.8 µM; hit rate 1% among 370,000; AID 652126; HEK293 ssDAF-12/GRIP1 lit1-tk-luc reporter, luminescence; % of 3 µM dafachronic acid response;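 active means activation above the mean over all tested compounds plus 3 SD, cut at about 0.9% in these data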;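 further: 0% = DMSO-only wells and 100% = 3 µM delta7-dafachronic acid wells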
# DAX1 inh = inhibitors of DAX1 repression of SF-1 activated StAR promoter; HEK293T StAR-luciferase reporter, SF-1/DAX-1 repression relief; inhibition, % at 6.8 µM; hit rate 1.1% among 370,000; AID 652010;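 active means inhibition above the mean over all tested compounds plus 3 SD, cut at about 3.6% in these data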;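 further: 0% = DAX-1 cells with DMSO and 100% = cells lacking DAX-1 with DMSO; higher inhibition means more luminescence from relief of DAX-1 repression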
# hcDAF12 agonist = H. contortus DAF-12 activation, primary screen | AID 652067 | hit rate 1.4% among 370,000 | HEK293 hcDAF-12 lit1-tk-luc reporter, luminescence; 0% DMSO, 100% Δ7-dafachronic acid | activation, % at 6.8 µM;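 active means activation above the mean of all tested compounds plus 3 SD, cut at about 5.5% in these data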;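 further: 100% = response to 3 µM Δ7-dafachronic acid high control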
# SMARCA2 activ = activators of SMARCA2 function | MG213 cells, MMTV-luciferase reporter, dexamethasone, overnight | activation, % at 9.1 µM | hit rate 1% among 370,000; in the data active means activation above about 7.8%;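 further: 0% = vehicle wells and 100% = reference activator wells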
# hgDAF-12 ag = activates the H. glycines DAF-12 receptor ligand-binding domain | activation, % at 6.8 µM | HEK293 GAL4-hgDAF12 UAS-luciferase reporter, agonist luminescence; normalized to butyrate control | hit rate 1.8% among 370,000;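 active means activation above a cutoff set at the mean of all screened compounds plus 3 SD, cut at about 10% in these data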;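 further: 0% = DMSO wells and 100% = sodium butyrate wells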
# Starred values were filed as active, the others as inactive; x = not tested or not shown.
SMILES,ssDAF12 agonist,DAX1 inh,hcDAF12 agonist,SMARCA2 activ,hgDAF-12 ag
O=C(CSc1nnc(-c2ccccc2)n1-c1ccccc1)Nc1ccccc1-c1ccccc1,-2.0,-1.8,-3.1,-6.0,-2.8
CCCN1C(=O)c2[nH]nc(-c3ccccc3)c2C1c1ccc(F)cc1 (stereo not drawn),-0.8,-0.1,-1.7,-5.4,-1.4
Nc1c(C(=O)Nc2ccc(Cl)cc2)sc2nc(N3CCOCC3)c3c(c12)CCCC3,-0.6,-0.1,-1.6,1.0,1.0
Cn1c2ccccc2c2nnc(SCC(N)=O)nc21,0.9*,0.1,1.2,1.5,1.3
CCOC(=O)[C@@]12CCCC=C1N(CCc1ccc(Cl)cc1)C(=O)[C@H]2CC(=O)N1CCSCC1,-0.9,-2.4,-4.8,-1.9,-2.8
N=C1SC(CC(=O)Nc2ccccc2[N+](=O)[O-])C(=O)N1c1ccccc1 (stereo not drawn),1.6*,-0.4,0.4,0.1,-1.8
CCOC(=O)C1(Cc2ccccc2)CCN(Cc2ccccc2[N+](=O)[O-])CC1,-1.8,-0.9,-0.2,-2.4,-0.9
Cc1ccc(Cl)cc1NC(=O)N(C)CCOC(=O)Nc1cccc(Cl)c1,-1.4,-0.2,-1.6,-5.5,-0.9
COc1ccc(-c2cc(OC)c3ccccc3n2)cc1,-0.8,0.3,3.9,-0.2,1.4
Cc1ccn(CCC(=O)N2CCc3ccccc32)n1,0.0,4.1*,1.1,1.2,0.2
C=CCNC(=O)CCc1nnc(C2(c3ccc(Cl)cc3)CCC2)o1,-0.5,1.2,2.6,4.4,12.2*
O=C(CCS(=O)(=O)c1cc2c(cc1Cl)NC(=O)CO2)NCCc1ccccc1,-0.6,0.0,-1.9,0.0,3.4
COc1ccc(NC(=O)C(c2ccccc2F)n2c(=O)c(-c3cc4ccccc4[nH]3)nc3ccccc32)cc1 (stereo not drawn),0.6,0.3,3.7,-0.9,12.2*
O=C(N/N=C/c1c[nH]c2ccccc12)c1cc(Cl)ccc1O,1.6*,0.5,3.2,1.2,5.3
CC(=O)c1nc2ccccc2n1CCc1ccccc1,1.2*,0.0,-0.3,1.9,1.2
COC(/C=C/Nc1ccc(C)cc1)=C(C#N)C#N,0.2,0.3,5.6*,6.8,-0.5
COc1ccccc1Cc1c(-c2cccc(Br)c2)nc2ccc(C)cn12,1.2*,3.6,4.5,1.1,12.1*
CCOC(=O)c1nn(-c2ccc(C)c(C)c2)cc1O,-0.7,2.6,4.7,7.0,12.9*
Cc1cc(C(F)(F)Cl)n2ncc(-c3ccccn3)c2n1,1.2*,-0.1,2.0,-1.7,-0.1
Cn1c2ccc(Br)cc2c2nnc(SCC(=O)O)nc21,0.6,-0.2,5.7*,0.4,3.4
COC(=O)C(Cc1c[nH]c2ccccc12)NC(=O)C(=O)c1c[nH]c2ccccc12 (stereo not drawn),0.2,-0.3,5.9*,-0.6,2.8
CCOc1ccc(NC(=O)CN2CCN(c3ccc(F)cc3)CC2)cc1S(=O)(=O)N1CCCC1,1.0*,-0.5,-0.3,-7.5,-0.7
Cc1nc2ccc(C(=O)Nc3ccccc3Cl)cc2s1,-0.9,2.1,0.7,7.0,10.7*
COc1ccc(C2=CCN(C)C(=O)N2c2ccc([N+](=O)[O-])cc2)cc1,0.0,-0.3,-2.5,0.5,1.6
C/C(=N\Nc1ccc(Cl)c(C(=O)O)c1)c1ccc[nH]1,0.2,3.0,6.4*,0.9,5.0
SMILES,ssDAF12 agonist,DAX1 inh,hcDAF12 agonist,SMARCA2 activ,hgDAF-12 ag
Cc1ccc(NC(=S)N=Nc2c(O)[nH]c3ccccc23)cc1,-1.9,-1.4,-0.4,6.6,-4.2
CC(=O)c1sc(NC(=O)c2ccc(C)c(C)c2)nc1C,-1.2,2.3,2.0,6.0,13.0*
COC(=O)[C@]12C[C@H](CC(=O)NCc3ccc(OC)c(OC)c3)C(=O)N(Cc3ccccc3)C1=C[C@H](C1CCCC1)O[C@@H]2C,-0.5,-0.1,-1.0,3.3,0.1
O=C(N[C@H](C(=O)N1CCC[C@H]1C(=O)NC1CCCC1)C1CCCCC1)C1CC1,-1.1,-1.2,-1.0,-0.3,1.0
Cc1ccc(NS(=O)(=O)c2cc3c(cc2Cl)NC(=O)CO3)cc1C,-1.4,x,-0.7,x,-3.1
Cc1ccc(/C=c2\sc3n(c2=O)CN(c2ccc(Br)cc2)CN=3)o1,-1.0,1.2,-0.7,-1.5,4.0
Cc1ccc(Cc2c(-c3cccc(Cl)c3)nc3ccc(C)cn23)cc1,-0.3,1.6,0.8,3.0,9.5
CC1=C(C(=O)N(C)C)CC(CC(=O)NC2CCCC2)C(=O)N1CCC1=CCCCC1 (stereo not drawn),-0.1,3.6,2.8,-2.3,11.6*
Cc1ccc(N2C(=O)Cc3ccccc3C2=O)cc1,-0.5,0.1,-0.3,2.5,1.0
O=C1/C(=C/c2cccnc2)CCc2c1[nH]c1ccccc21,-1.1,2.8,1.1,-4.8,13.2*
COC(=O)[C@]12C[C@H](CC(=O)NCc3ccccc3)C(=O)N(Cc3ccco3)C1=C[C@H](C(C)(C)C)O[C@@H]2C,-1.4,-0.3,-0.8,0.4,0.6
Nn1c(SCC(=O)N2CCOCC2)nnc1-c1n[nH]c2c1CCC2,-0.8,0.3,-0.3,3.7,5.5
COc1ccc2sc3ccccc3c(=O)c2c1,0.4,1.3,0.8,2.3,4.0
Cc1ccc(C(=O)NCC(=O)OC(C)C(=O)Nc2ccccc2[N+](=O)[O-])s1 (stereo not drawn),-1.2,3.6*,-0.2,-1.3,2.8
COc1ccc(NC(=O)c2cc(C(C)C)on2)c(OC)c1,-0.6,3.1,6.4*,2.8,8.3
COc1ccc(-c2nnc(SCc3ccccc3F)o2)cc1OC,-1.2,0.8,-0.1,4.2,6.7
CCCC[C@H]1C2CC(OC(=O)Nc3ccccc3OC)C(C2)[C@H]2CCCCN21 (stereo partly drawn),-0.5,0.7,0.4,-1.8,0.4
O=C1CC(c2ccccc2)Sc2ccccc2N1 (stereo not drawn),-0.3,0.6,2.9,-1.2,2.4
Cc1nc2c(C)cccn2c1/C(O)=C1\C(=O)C(=O)N(CCN(C)C)C1c1ccccc1 (stereo not drawn),1.0*,0.3,-1.7,-5.6,-1.4
CC1(c2nnnn2Cc2ccccc2)CCCC(=O)N1Cc1cccs1 (stereo not drawn),-0.6,-1.0,1.2,0.6,1.3
COc1ccc(-c2cc(C(=O)N3CCOCC3)no2)cc1,1.3*,2.8,4.7,1.5,10.0
CSc1nnc2c3ccccc3c3ccccc3c2n1,1.2*,0.0,3.2,-2.6,-0.9
Fc1ccc(NCc2cccnc2)cc1F,1.2*,0.4,3.9,0.6,0.6
CCOc1ncccc1C(=O)OCc1ccc(Cl)cc1,-1.5,-0.6,-0.3,-1.7,1.5
CCCCCCn1cc(CN2CC(N(C)CC)CS2(=O)=O)nn1 (stereo not drawn),-1.9,3.7*,1.2,-3.7,3.4
